The text below walks through data of PubChem BioAssay AID686979 (National Center for Advancing Translational Sciences (NCATS), 2013).

Each structure is given as a SMILES string. About 50,000 (12%) of roughly 420,000 compounds were called active. Roughly 26% stayed inconclusive and do not appear here. What follows is part of a selection rich in actives, with near analogues and random picks from the rest. Entries that show only a call come without a potency. Values without a mark were called inactive. Calls come from the whole dose curve; as a rule, active = well fitted inhibition curve with a large enough effect; inconclusive = small, poorly fitted or top-dose-only effect; inactive = flat fitted curve, though single readings scatter.
Potency is the fitted concentration of half-maximal effect.

The nature of the test: qHTS for Inhibitors of human tyrosyl-DNA phosphodiesterase 1 (TDP1): qHTS in cells in presence of CPT. Note: nearly all actives have a fitted effect of over 55% in size. Particulars: chicken DT40 Tdp1-/-;hTDP1 cells + 20 nM CPT, ATP luminescence, 48 h; series mostly up to 46.2 µM. In outline:
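Chicken DT40 Tdp1-/- cells complemented with human TDP1, 400 cells/well, exposed to compounds plus 20 nM camptothecin for at least 48 h at 37 C; viability read as ATP content by CellTiter-Glo luminescence.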
In general terms: In qHTS, concentration-response curves come from the screen itself.
As to `S=C(NCc1cccnc1)Nc1ccc(Cl)cc1Cl`, the Potency entry was “inactive”.

Consider `Cc1c(NC(=O)COC(=O)/C=C/c2cccc(F)c2)c(=O)n(-c2ccccc2)n1C`, for which the Potency result is “inactive”.

On to `O=S(=O)(c1ccc(-c2ccno2)s1)N1CCCCC1`, for which the Potency result was “inactive”. As for `O=C(c1c(F)cccc1F)N1CCN(c2ncc(Br)cn2)CC1`, the Potency entry was “inactive”. On the same count and under the same terms, the same measure for `O=C(NCc1ccc2c(c1)OCO2)c1c(-c2ccsc2)sc2ccccc12`: 14.6 µM (active); for `S=c1[nH]nc(-c2ccc(Cl)cc2)n1CC1CCCO1` (stereo unspecified): “inactive”; for `CC(=O)N[C@H]1[C@H]([C@H](O)[C@H](O)CO)OC(C(=O)O)=C[C@@H]1O`: “inactive”. Still for that read-out and setting: as for `CC(=O)Nc1nc(C)c(-c2csc(Nc3ccc(S(N)(=O)=O)cc3)n2)s1`, the entry is “inactive”; as for `CCn1c(CNC(=O)c2ccccc2)nnc1SCC(=O)N1CCN(c2ccccc2)CC1`, “inactive”. The same measure, in the same setting: as for `CCOC(=O)N1CCN(Cc2nnc(-c3ccccc3Cl)o2)CC1`, the entry is “inactive”; as for `CN(C)Cc1c(O)ccc2c(=O)c(-c3ccccc3Cl)coc12`, “inactive”; as for `CCN(CC(=O)Nc1ccccc1C(F)(F)F)C(=O)C1CCN(C(=O)Nc2ccccc2)CC1`, “inactive”. As for `CC(C)(C)S(=O)(=O)N1Cc2cc(CO)cc(CCO)c2[C@H]1CCO`, the Potency result was “inactive”. The same measure, in the same setting: as for `CCN(CC)S(=O)(=O)c1ccc(N2CCOCC2)c(C(=O)O)c1`, the entry is “inactive”. Regarding `Cc1ccc(NC(=O)CN(C)C(=O)COC(=O)c2nccnc2N)cc1`, the Potency entry was “inactive”. Consider `Cc1ccc(C(=O)Nc2c(C(=O)NC(C)(C)C)oc3ccccc23)cc1`, for which the Potency was 20.6 µM (active). On to `COc1ccc(CC(=O)Nc2nc(-c3ccc(F)c(F)c3)cs2)cc1OC`, for which the Potency was 10.3 µM (active). Regarding `COCCNC(=O)C(OC(=O)c1cccs1)c1ccc(F)cc1` (stereo unspecified), the Potency result was “inactive”. In the case of `COc1ccc(/C=C/C(=O)Nc2ccc(C34CC5CC(CC(O)(C5)C3)C4)cc2)cc1OC`, the Potency is 2.31 µM (active). For the molecule `Cc1cc(Nc2ccccc2)nc(N)n1`, the Potency result is “inactive”.

`Cc1ccc(CNC(=O)CCNS(=O)(=O)c2ccc3c(c2)oc(=O)n3C)cc1`: the Potency entry was “inactive”. Turning to `Cc1nc2ccccc2c(=O)n1-c1ccc(NS(=O)(=O)c2ccc(F)cc2F)cc1`, the Potency entry is “inactive”. `Cc1ccc2c(Cl)c(C(=O)Nc3nn[nH]n3)sc2c1`: the Potency result is “inactive”. Same read-out and setting: the same measure for `Cc1ccc(CNC(=O)C2(C(F)(F)F)C/C(=C\Cc3ccccc3)CCCO2)o1` (stereo unspecified): 16.4 µM (active); for `COC(=O)C(C)N=Cc1ccccc1` (stereo unspecified): “inactive”. Consider `COc1ccc(C(=O)NCCNc2ccc([N+](=O)[O-])cn2)cc1`, for which the Potency result was “inactive”. As to `CCN(C(=O)Cc1c(C(=O)O)n(CC)c2ccccc12)c1ccccc1C`, the Potency result is “inactive”. As to `CC(=O)c1cccc(OCC(=O)OCC(=O)Nc2cc(S(=O)(=O)N3CCCCC3)ccc2C)c1`, the Potency result is “inactive”. Regarding `CCCCn1c(N)c(N(CC)C(=O)c2ccc(N(C)S(=O)(=O)c3ccc(C)cc3)cc2)c(=O)[nH]c1=O`, the Potency entry is “inactive”. On to `Cc1cc(Oc2ccccc2)nc(N2CCOCC2)n1`, for which the Potency entry is “inactive”.

Consider `c1ccc(CNc2ncnc3[nH]ncc23)cc1`, for which the Potency was 20.6 µM (active). Still for that read-out and setting: the same measure for `CC(C)(C)NC(=O)COc1ccc(CNc2ccc3[nH]c(=O)[nH]c3c2)cc1`: “inactive”; for `O=C(c1ncn2c1c(=O)[nH]c1ccccc12)N1CCc2ccccc2C1`: “inactive”. For the molecule `O=C(Nc1ccccc1)c1ccccc1Br`, the Potency result was “inactive”. Consider `COc1cc(C(=O)OCC(=O)N(CC(C)C)C2CCS(=O)(=O)C2)ccc1OCC(C)C` (stereo unspecified), for which the Potency entry was “inactive”. Same read-out and setting: as for `C/C(CC(=O)NCc1ccc(Cl)cc1)=N\NC(=O)COc1ccc(C)cc1Br`, the figure is 16.4 µM (active); as for `COc1ccc(-c2c(-c3ccc(OC)cc3O)nc(C)nc2C(F)(F)F)cc1`, “inactive”. Regarding `COc1ccccc1/C=C/C=N/n1c(-c2ccc(Cl)cc2Cl)n[nH]c1=S`, the Potency result is “inactive”. `CCOC(=O)C1(CCOC)CCN(Cc2ccc(C(=O)OC)cc2)CC1`: the Potency result was “inactive”. Take `O=C(Cn1c(=O)n(-c2ccc(F)cc2)c(=O)c2sc3ccccc3c21)NC1CCCC1`: the Potency entry was “inactive”.

For the molecule `CCCN1C(=O)C(O)(CC(=O)c2ccc(CC)cc2)c2cc(Br)ccc21` (stereo unspecified), the Potency was 7.31 µM (active). The same measure, in the same setting: the same measure for `O=C(CN1CCN(S(=O)(=O)c2ccc(Cl)s2)CC1)N1CCCCC1`: “inactive”; for `CCCc1nn2c(=O)cc(CSCC(=O)Nc3cccc(C)c3)nc2s1`: “inactive”. On the same count and under the same terms, as for `COc1ccccc1C(=O)NCC(=O)OCC(=O)NNC(=O)c1ccc(Br)cc1`, the entry is “inactive”; as for `CCCOC(=O)c1ccc(N2C(=O)c3ccccc3C2=O)cc1`, “inactive”; as for `CN1CCCN(C(=O)C2CCCCC2)CC1`, “inactive”. On the same count and under the same terms, as for `c1ccc(-c2cnc(CN3CCN(c4ccccc4)CC3)o2)cc1`, the entry is “inactive”. `Cc1ccnc(N2CCCC(C(=O)Nc3cc(F)ccc3C)C2)n1` (stereo unspecified): the Potency result was “inactive”. `CCOC(=O)Cn1c(O)c(N=NC(=O)CNC(=O)Cc2ccccc2)c2ccccc21`: the Potency entry was “inactive”. Take `N#Cc1c(-c2ccccc2)nc(SCc2ccc([N+](=O)[O-])cc2)[nH]c1=O`: the Potency entry is “inactive”. In the case of `COc1ccc(Cl)cc1S(=O)(=O)N1CCN(CC(=O)C(C)(C)C)CC1`, the Potency entry was “inactive”. The same measure, in the same setting: the same measure for `COC(=O)C[n+]1cccc2ccccc21`: “inactive”; for `Cc1cccnc1NC(=O)CSc1nnc(COc2ccc(C(C)C)cc2)n1C`: “inactive”; for `Cc1nn(-c2ccccn2)c2c1C(c1ccncc1)C1=C(CC(C)(C)CC1=O)N2` (stereo unspecified): 29.1 µM (active). As to `CC(=O)OCc1cc2cc(C)ccc2[nH]c1=O`, the Potency result is “inactive”. On the same count and under the same terms, the same measure for `Cc1ccc(C)c(S(=O)(=O)c2nnn3c2nc(N2CCOCC2)c2sccc23)c1`: 23.1 µM (active); for `Cc1ccc(/C=C2\CCn3c2nc2cc(C(=O)O)ccc2c3=O)c(C)c1`: “inactive”.

Regarding `Cc1nc(Nc2ccc(S(=O)(=O)N3CCCC3)cc2)c2nnn(Cc3ccccc3)c2n1`, the Potency entry was “inactive”. For the molecule `NC(=O)COC(=O)c1cc(S(=O)(=O)N2CCN(c3ccccc3)CC2)ccc1Cl`, the Potency entry is “inactive”. On to `COc1ccc(OCCCON2C(=O)c3ccccc3C2=O)cc1`, for which the Potency result is “inactive”.

On to `CC(Sc1nncs1)C(=O)NCc1ccc2c(c1)OCO2` (stereo unspecified), for which the Potency entry is “inactive”.

For the molecule `CC(C)(C)c1cc(C(=O)N/N=C/c2ccc([N+](=O)[O-])s2)n[nH]1`, the Potency was 9.2 µM (active). Still for that read-out and setting: as for `Cc1nc(-c2ccc([N+](=O)[O-])cc2)c(-c2ccccc2)o1`, the entry is “inactive”; as for `S=C(NNC(=S)NC1CC2CCC1C2)NC1CC2C=CC1C2` (stereo unspecified), “inactive”.

`COc1ccc(C(=O)OCC(=O)Nc2ccc3[nH]c(=O)[nH]c3c2)c(OC)c1OC`: the Potency result was “inactive”. Still for that read-out and setting: the same measure for `COc1ccc(/C=C/c2noc(-c3ccccc3OC(C)=O)n2)cc1`: “inactive”. `CCc1cccc(NC(=O)c2cc(-c3ccccc3)n[nH]2)c1`: the Potency entry was “inactive”. Regarding `CN(C)c1ccc(/C=N/NC(=O)c2ccc(Cn3cc(Br)cn3)o2)cc1`, the Potency result was “inactive”. Turning to `N#Cc1c(N)nc2c3c(sc(=N)c2c1N)NC(=O)CC3c1ccccc1Cl` (stereo unspecified), the Potency result was “inactive”. Regarding `COc1ccc(OC)c(/C=C/C(=O)OCC(=O)Nc2ccc3c(c2)OCCO3)c1`, the Potency is 20.6 µM (active). Same read-out and setting: as for `CC(C)C(=O)Nc1ccc2c3c(cccc13)CC2`, the entry is “inactive”; as for `Cc1ccc(-c2nc3ccccc3[nH]c2=O)cc1`, “inactive”. For the molecule `COc1ccc(CCNC(=O)C2CCN(c3nn4c(=O)cc(C)nc4s3)CC2)cc1OC`, the Potency result was “inactive”. On to `Cc1ccc(Cl)cc1NC(=O)c1ccccn1`, for which the Potency result was “inactive”. Consider `CCc1ccc(C2C(C#N)=C(N)N(N(C)C)C3=C2C(=O)CCC3)s1` (stereo unspecified), for which the Potency entry was “inactive”. On to `COc1ccc(-c2cnc3c(c2)C(=O)N([C@H](C)CO)C[C@@H](C)[C@H](CN(C)Cc2ccccc2)O3)cc1`, for which the Potency is 14.6 µM (active).

As for `O=C(c1cnn(-c2ccc(Cl)cc2)c1)c1ccccc1O`, the Potency result was “inactive”.

In the case of `O=C(NCCc1ccc(C(F)(F)F)cc1)c1ccc2c(c1)OCO2`, the Potency entry is “inactive”.

Take `FC(F)(F)c1ccccc1-c1nc(-n2ccnc2)c2ccccc2n1`: the Potency entry was “inactive”. Consider `CCCCNC(=O)Cn1nc(C)c(S(=O)(=O)N2CCOCC2)c1C`, for which the Potency result is “inactive”. For the molecule `COc1ccc2[nH]cc(CCNc3ncnc4ccc(-c5ccc(C(=O)N(C)C)cc5)cc34)c2c1`, the Potency was 20.6 µM (active). `COc1cccc(-c2nc(CS(=O)(=O)CC(=O)N3CCN(c4cc(C)ccc4C)CC3)c(C)o2)c1`: the Potency was 3.26 µM (active). On to `Cc1ccc(S(=O)(=O)N(C)C)cc1NC(=O)c1ccc(-n2cncn2)c([N+](=O)[O-])c1`, for which the Potency entry was “inactive”. As for `Oc1ccc2c(c1)OCC1c3cc4c(cc3OC21)OCO4` (stereo unspecified), the Potency entry is “inactive”. In the case of `COC(=O)CSc1nc(C2CC2)nc2ccccc12`, the Potency result was “inactive”. On the same count and under the same terms, the same measure for `CC(Nc1nc(N2CCCC2)nc2ccccc12)c1ccccc1` (stereo unspecified): 23.1 µM (active).

As for `COc1ccc(OC)c(NC(=O)/C=C/c2ccc(C)o2)c1`, the Potency result was “inactive”.

Consider `COc1cc2c(cc1OC)/C(=C/C(=O)c1ccc(NC(C)=O)cc1)NCC2`, for which the Potency result is “inactive”. Take `COc1ccc(-c2nn(-c3ccccc3)cc2/C=C\C(=O)Nc2ccc(C(=O)O)cc2)cc1`: the Potency was 23.1 µM (active). `CCC1CCC/C1=N\NC(=O)c1ccc(Cl)cc1` (stereo unspecified): the Potency result was “inactive”. As to `Cc1cc(Cl)ccc1OCc1nc(-c2ccncc2)no1`, the Potency result is “inactive”. Still for that read-out and setting: as for `CCOC(=O)c1ccc(NC(=O)CCn2c(=O)oc3ccccc32)cc1`, the entry is “inactive”; as for `CN1CCC(=O)N([C@H](CO)Cc2ccccc2)CC1`, “inactive”. Take `CC1=Nc2cc(C(=O)N3CCC(C)CC3)ccc2Sc2ccc(Cl)cc21`: the Potency is 14.6 µM (active). Take `Cc1ccc(Cl)cc1NC(=O)C(C)n1nnc2sc(-c3ccccc3)cc2c1=O` (stereo unspecified): the Potency entry is “inactive”.

As for `NS(=O)(=O)c1ccc(N2C(=O)C3C4CC(C(Br)C4Br)C3C2=O)cc1` (stereo unspecified), the Potency result was “inactive”.

Turning to `CCN1C(=O)N[C@@H](c2ccccc2)[C@H](C(C)=O)[C@H]1C`, the Potency result is “inactive”. `CC(=O)C1=C(O)C(=O)N(c2ccc(Br)cc2)C1c1ccc([N+](=O)[O-])cc1` (stereo unspecified): the Potency entry was “inactive”. For `CC(=O)c1ccc(F)c(-c2cc(C)cc3c2OC(CNC(=O)Cc2c[nH]c4ccccc24)C3)c1` (stereo unspecified), the activity change, negative = growth inhibition was 11.9% [at 9.04 µM]. On to `CCOc1ccc(NC(=O)CN(C)C(=O)CCSc2ccc(F)cc2)cc1OCC`, for which the Potency entry is “inactive”. Take `COc1ccccc1OCCNC(=O)CCNC(=O)c1ccccc1Cl`: the Potency result is “inactive”.
